Source: PubChem BioAssay (EPA / NIEHS)
Calls of active or inactive are those of the source. How the source made its calls: active means hit-call score of the fitted dose curve at least 0.9, where 1 is the maximum; inactive means score below 0.9.

Read-out: TIMP metallopeptidase inhibitor 2 (TIMP2), TIMP2 (gene 7077)
Test: BSK_KF3CT_TIMP2: BioMAP Diversity Plus: KF3CT Assay for TIMP metallopeptidase inhibitor 2 (TIMP2) Biomarker Activity (AID 2283071)
Conditions: primary human keratinocytes with fibroblasts; actives raise or lower the signal
Method in brief: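 Co-culture of human primary keratinocytes and foreskin fibroblasts, measured 24 h after chemical dosing. TIMP-2 quantified by ELISA and fitted in both directions relative to DMSO. Cytotoxicity checked in parallel cultures by SRB total-protein staining.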

Q: How did the outcome turn out when O=c1n(CC2CO2)c(=O)n(CC2CO2)c(=O)n1CC1CO1 (configuration not stated) was run?
A: The outcome was “inactive”.

Q: How did the outcome turn out when CCOC(=O)COc1ccc2c(c1)CC(NCC(O)c1cccc(Cl)c1)CC2 (configuration not stated) was run?
A: Its outcome is “inactive”.

Q: How did the outcome turn out when O=C1CCC(N2C(=O)c3ccccc3C2=O)C(=O)N1 (configuration not stated) was run?
A: The outcome was “inactive”.

Q: With Cn1cnc([N+](=O)[O-])c1Sc1ncnc2nc[nH]c12 as the compound, how does the outcome read?
A: The outcome was “inactive”.

Q: With CCOCCOCCOCCO as the compound, how does the outcome read?
A: The outcome was “inactive”.

Q: CCOC(=O)CC(CC(=O)OCC)(OC(C)=O)C(=O)OCC was tested. Which outcome did it give?
A: Its outcome is “inactive”.

Q: With CC(C)CC(C)(O)C#CC(C)(O)CC(C)C (configuration not stated) as the compound, how does the outcome read?
A: The outcome was “inactive”.

Q: For O=C(O)c1cc(N=Nc2ccc(S(=O)(=O)Nc3ccccn3)cc2)ccc1O, which outcome is on record?
A: Its outcome is “inactive”.

Q: Cc1ccc(S(=O)(=O)O)cc1C was tested. Which outcome did it give?
A: Its outcome is “inactive”.

Q: Cc1[nH]cnc1C[C@H]1CCc2c(C)c3ccccc3n2C1=O was tested. Which outcome did it give?
A: The outcome was “inactive”.

Q: For On1ccccc1=S, which AC50 is on record?
A: Its AC50 is 11.6 µM (active).

Q: With CCCC(=O)OCC as the compound, how does the outcome read?
A: Its outcome is “inactive”.

Q: Which outcome does the source give for CC1=CC(=O)CC(C)(C)C1 here?
A: Its outcome is “inactive”.

Q: For Cc1ccc(O)cc1, which outcome is on record?
A: Its outcome is “inactive”.

Q: How did the outcome turn out when CCn1nc(Cc2ccccc2)cc1C1CCN(C[C@H]2C[C@H](N(C)[C@@H](C(=O)O)C(C)C)C[C@@H]2c2cccc(F)c2)CC1 was run?
A: Its outcome is “inactive”.

Q: CC(C)CCO was tested. Which outcome did it give?
A: The outcome was “inactive”.

Q: Which outcome does the source give for Cc1ccc(N)cc1O here?
A: Its outcome is “inactive”.

Q: CN(C)c1ccc(N=NS(=O)(=O)O)cc1 was tested. Which outcome did it give?
A: The outcome was “inactive”.

Q: COc1ccc2sc(C(=O)Nc3nnn[nH]3)c(OC(C)C)c2c1 was tested. Which AC50 did it give?
A: The AC50 was 19.9 µM (active).

Q: Which outcome does the source give for O=C(O)CC(O)C(=O)O (configuration not stated) here?
A: Its outcome is “inactive”.

Q: How did the outcome turn out when CCCCCCCCCCCCCCCO was run?
A: The outcome was “inactive”.

Q: How did the outcome turn out when Nc1ccc(Nc2ccccc2)cc1 was run?
A: The outcome was “inactive”.
